Screens as filed in PubChem.
VDR inh: inhibitors of human vitamin D receptor; VDR-SRC2-3 peptide fluorescence polarization, 2 h; Potency, µM, inactives show max response, negative = inhibition, actives largely listed as inhibitors; P11473; 0.93% of 400,000 active
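Fluorescence polarization assay of small-molecule disruption of VDR binding to coregulator peptide SRC2-3. Compounds and controls pin-transferred, then read after 2 h incubation at ambient room temperature.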
PLK1 PBD block: PLK1 (human) polo-box domain binding inhibition; P53350; Plk1 PBD binding of FITC phosphopeptide, fluorescence polarization; Potency, µM, inactives show max response, negative = inhibition, actives largely listed as inhibitors; 2.8% of 360,000 active; also: series mostly up to about 57 µM; nearly all actives have a fitted effect of over 65% in size
Target sequence (P53350 whole entry, looked up, the tested form may be a part): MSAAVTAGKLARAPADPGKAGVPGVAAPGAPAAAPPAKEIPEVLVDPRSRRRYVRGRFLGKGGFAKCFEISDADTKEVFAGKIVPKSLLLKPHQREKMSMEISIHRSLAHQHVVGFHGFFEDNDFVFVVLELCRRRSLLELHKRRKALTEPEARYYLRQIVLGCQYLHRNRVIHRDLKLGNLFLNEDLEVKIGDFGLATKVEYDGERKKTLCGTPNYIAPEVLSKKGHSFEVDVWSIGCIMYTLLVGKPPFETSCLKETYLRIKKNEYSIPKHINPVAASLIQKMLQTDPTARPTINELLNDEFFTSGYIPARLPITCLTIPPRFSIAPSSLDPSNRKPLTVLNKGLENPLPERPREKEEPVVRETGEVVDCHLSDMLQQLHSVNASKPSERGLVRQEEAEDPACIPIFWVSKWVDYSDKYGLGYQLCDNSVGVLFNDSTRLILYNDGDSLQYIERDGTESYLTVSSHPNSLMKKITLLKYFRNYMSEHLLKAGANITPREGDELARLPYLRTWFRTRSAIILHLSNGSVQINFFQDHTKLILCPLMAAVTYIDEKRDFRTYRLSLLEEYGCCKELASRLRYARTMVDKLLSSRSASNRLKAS
Sfp inh: inhibitors of Bacillus subtilis Sfp phosphopantetheinyl transferase. 3.5% of 310,000 active. Biochemical Sfp PPTase activity, qHTS. Potency, µM, for the others: largest response in the series, negative = inhibition, most hits filed as inhibitors;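 also: the enzyme is Sfp with the accession as filed and its product quenches rhodamine fluorescence; 0% = enzyme reaction without inhibitor and -100% = no enzyme wells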
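Sfp 15 nM + cpd, 15 min RT; start w/ rhodamine-CoA 5 uM, BHQ-2-YbbR 12.5 uM (final); 50 mM Hepes pH 7.6, 10 mM MgCl2, 0.01% NP-40, 0.01% BSA; read 525/598 nm at 0 and 30 min.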
12-LOX inh: ALOX12 (human) lipoxygenase inhibition. P18054. purified 12hLO, xylenol orange hydroperoxide absorbance. Potency, µM (highest dose often 108 µM), inactives show top-dose activity change, negative = inhibition, usual class: inhibitors. 1.1% of 580,000 active. AID 1671190
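Purified human 12hLO (150 nM final) in 25 mM Hepes, 0.01% Triton X-100, pH 7.0 was preincubated 15 min at room temperature with compound. Then 40 uM arachidonic acid was added, 30 min. Hydroperoxide was read by Fe-XO absorbance ratio 573/405 nm.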
Numbers without * were called inactive; ? = inconclusive; . = no result shown; ! = not active in a repeat; [ ] = remark or other dose. Compounds with a hit are over-represented: about 4.2% of the library has one in this group of screens. Calls follow the shape of the dose curve; as a rule, active = well fitted curve in the direction sought with a large enough effect; inconclusive = small, poorly fitted or top-dose-only effect, or another doubt; inactive = no such curve, though single readings can be large; an effect the other way counts as inactive or inconclusive. Unless noted, % is scaled to controls: 0 for no effect and ±100 for the full control effect; potency is read from the fitted curve at half-maximal effect.

SMILES	VDR inh	PLK1 PBD block	Sfp inh	12-LOX inh
C/C(=C(/CCO)SS/C(CCO)=C(\C)N(C=O)Cc1cnc(C)nc1N)N(C=O)Cc1cnc(C)nc1N	32µM*	.	-4%	.
CCOC(=O)C(=NC(C)CC)NNc1cccc(C(F)(F)F)c1 (stereo not given)	-3%	3%	7%	?
CC(=Nc1cc(C(=O)c2ccccc2)ccc1N)C1=C(O)CC(C)(C)CC1=O	-8%	30µM*	-10%	-2%
Cc1ccc(C)c(N(CC(N)=O)S(C)(=O)=O)c1	?	27µM*	14%	1%
O=[N+]([O-])c1cccc(-c2ccc(C(=S)N3CCN(c4ccccc4)CC3)o2)c1	?	12µM*	13µM*	-18%
CS(=O)(=O)N1CCC2(CC1)C(=O)NCN2C(=O)Cc1cccc(Cl)c1	.	.	.	11%[6.33 µM]
O=C(NC(=S)Nc1ccc(S(=O)(=O)Nc2ncccn2)cc1)c1ccc(Br)cc1	0%	11µM*	?	20µM*
COCCOC(=O)c1c(C)nc(SCC(=O)Nc2cccc3ccccc23)c(C#N)c1-c1ccco1	-6%	-7%	7.9µM*	-22%
Cc1sc(/C=C2\C(=O)ON=C2c2ccccc2)cc1Br	.	.	11%	.
CCONC(=O)c1ccc2c(c1)NC(=O)C(C)S2 (stereo not given)	.	.	.	-16%
O=C1C(Cl)=C(N2CCN(c3ccccc3[N+](=O)[O-])CC2)C(=O)c2ccccc21	40µM*	?	-9%	-19%
CCc1ccc(OC(=O)C(c2ccccc2)c2ccccc2)cc1	.	.	.	-4%
O=c1[nH]c2ccccc2c(O)c1-[n+]1ccccc1	-12%	-5%	-20%	?
C/C(=N/NC(=O)c1ccncc1)c1cc2ccc(O)cc2oc1=O	3%	12µM*	13%	-1%
COc1ccc(CCN(C)C/C=C/c2ccccc2[N+](=O)[O-])cc1OC	-14%	-4%	-10%	0.89µM*
Cc1ccc(NC(=O)c2sc(=S)n(-c3cc(C)ccc3F)c2N)cc1	89µM*	12µM*	50µM*	?
CCCn1c(C)cc(-c2csc(N)n2)c1C	45%	-19%	56µM*	35µM*
CC(C)(C)NC(=O)NC(=O)CSc1n[nH]c(-c2ccccc2Br)n1	-16%	-11%	21%	-8%
Oc1ccccc1C(=S)N1CCCCC1	-22%	27µM*	-28%	?
COc1ccc2c(CC(=O)OCC(=O)Nc3ccc4c(c3)OCO4)coc2c1	18µM*	17µM*	3%	31%
O=C(CN1C(=O)COc2ccccc21)NCCCN1CCOCC1	1%	-12%	5%	7%
Cc1cc(C(=O)Nc2nc3ccc(Cl)cc3s2)nn1C	6%	-17%	9%	0%
CC1CCN(S(=O)(=O)c2ccc3nc(N4CCN(c5ccccc5F)CC4)ccc3c2)CC1	20%	.	.	?
c1ccc(Cn2cc(CN3CCCCO3)c(-c3ccc4c(c3)OCO4)n2)cc1	-8%	-6%	8%	3%
Cc1c(NC(=O)c2ccc(NS(=O)(=O)c3cccc([N+](=O)[O-])c3)cc2)c(=O)n(-c2ccccc2)n1C	-12%	4%	.	-13%
SMILES	VDR inh	PLK1 PBD block	Sfp inh	12-LOX inh
O=C(NCc1ccc2c(c1)OCO2)c1ccc(C2SCC(=O)N2Cc2ccco2)cc1 (stereo not given)	-14%	-5%	35µM*	-13%
COc1ccc(NC(=O)C2Cc3ccccc3C(=O)O2)cc1 (stereo not given)	5%	-5%	20%	-14%
Cc1ccc([C@H]2C[C@@H](n3cc(COC(=O)c4ccccc4)nn3)[C@H](O)CN2CC2CCCCC2)cc1	.	-11%	.	0%
COc1ccc2c(c1)OCC(CNC(=O)CCc1ccccc1F)C2 (stereo not given)	.	.	.	13%
COCCNCC(=O)Nc1nc(C)cs1	-2%	-7%	45µM*	-2%
CN(C)CCCSc1nc(N2CCOCC2)c2c(c1C#N)CCCC2	.	.	.	0.5µM*
Cc1ccc(OS(=O)(=O)c2c(C)nn(C)c2Cl)c(C)c1	15%	-1%	24%	1%
CC(C)C(=O)N1CCN(c2ccccc2NC(=S)NC(=O)c2cccs2)CC1	-3%	-20%	2%	?
CN(CC1CCOCC1)C(=O)Nc1cccc(F)c1	.	.	.	4%
Cc1cccnc1-c1cccc2c1OC(CNC(=O)Cn1cncn1)C2 (stereo not given)	.	.	.	3%
COc1cccc(/C=N/O)c1O	.	.	.	4%
CCN(CC)CCNc1nc(-c2ccco2)c2c(c1C#N)CC(C)(C)OC2	1%	-5%	5%	-8%
O=C(NC1CC1)c1ccc(NC(=O)C2CCC2)cc1	79µM*	19µM*	.	7%
O=C(Cc1c[nH]c2ccccc12)N1CCC(c2nc(C3CC3)n[nH]2)CC1	.	.	.	32%
O=C(c1ccc(S(=O)(=O)Cc2cc(F)ccc2F)c([N+](=O)[O-])c1)N1CCCC1	?	11µM*	-8%	0%
Cc1cccc(NC(=S)NN=C2CCCC2)c1C	.	.	.	28µM*
CCOc1ccccc1OCc1nn2c(-c3ccc(C)cc3)nnc2s1	-18%	?	?	15%
CC1=NN(c2ccc([N+](=O)[O-])cc2)C(=O)C1[N+](=O)[O-] (stereo not given)	?	.	-12%	-28%
Cc1cc(C)n(-c2nc3c(c(=O)n(CC(N)=O)c(=O)n3C)n2CCC(C)C)n1	.	.	.	17%
COc1ccc(C(=O)N2C(=S)NC(=O)/C2=C\c2ccc(C)cc2)cc1	9%	-19%	50µM*	?
C=CCSC1=N/C(=C\c2ccc(C(=O)O)cc2)C(=O)S1	9%	-16%	40µM*	-14%
CC(C)C(=O)N1CCCC(CN2CCOCC2)CC1 (stereo not given)	.	.	.	11%
CC(=O)N1CCN(c2nc(-c3ccco3)c3c(c2C#N)CC(C)(C)SC3)CC1	-9%	-29%	45µM*	35µM*!
CC(=O)N1CCN(c2ccc(NCc3ccc(-c4ccc(Br)cc4)o3)cc2)CC1	79µM*	.	.	?
CCOC(=O)CNC(=O)CSc1nnc(-c2ccco2)n1N	15%	0%	-3%	0%
SMILES	VDR inh	PLK1 PBD block	Sfp inh	12-LOX inh
Cc1ccc(-n2c(Cc3cccn3C)nnc2SCC(N)=O)cc1	17%	-5%	4%	-23%
Cn1ncc2c(N)nc(NCCO)nc21	-14%	-1%	.	-1%
CCOc1ccc2nc(NC(=O)Nc3cccs3)sc2c1	-5%	1%	-21%	?
CC(C)Oc1cccc(C(=O)NC(=S)Nc2cccc(NC(=O)c3ccccc3Cl)c2)c1	-8%	-8%	4%	10µM*
O=C(CSc1nc2nc(-c3cccs3)cc(C(F)(F)F)c2c(=O)[nH]1)Nc1c(F)c(F)c(F)c(F)c1F	20%	34µM*	12%	-6%
COc1ccc(-c2cc(N3CCN(C(=O)c4ccc(F)c(Cl)c4)CC3)n[nH]2)cc1	.	.	.	5%
CCNc1c(NS(=O)(=O)c2ccc(N3CCCC3=O)cc2)c(=O)oc2ccccc12	.	.	.	-21%
COc1ccccc1CCC(=O)N1CCC2(CC1)NC(=O)N(c1cccc(F)c1)N2	.	.	.	10µM*
